In PMC11006913:
Positions count from the first letter of the chain named.

Legend:
Assay in all cases: PBM; 200 nM protein, PBS
Conditions in all cases: dsDNA, one strand shown
HOXA4 [1] = target: HOXA4 (Homo sapiens, UniProt Q00056 201-287, W262R)
HOXA4 [2] = target: HOXA4 (Homo sapiens, UniProt Q00056 201-287)
HOXA4 [3] = target: HOXA4 (Homo sapiens, UniProt Q00056 201-287, W262F)
HOXC9 [4] = target: HOXC9 (Homo sapiens, UniProt P31274 178-260, K195R)
ALX4 [5] = target: ALX4 (Homo sapiens, UniProt Q9H161 200-286)
ALX4 [6] = target: ALX4 (Homo sapiens, UniProt Q9H161 200-286, Q225E)
HOXC9 [7] = target: HOXC9 (Homo sapiens, UniProt P31274 178-260)
MSX2 [8] = target: MSX2 (Homo sapiens, UniProt P35548 130-214, R199I)
HOXC9 [9] = target: HOXC9 (Homo sapiens, UniProt P31274 178-260, R193K)
MSX2 [10] = target: MSX2 (Homo sapiens, UniProt P35548 130-214)
HOXC9 [11] = target: HOXC9 (Homo sapiens, UniProt P31274 178-260, R222W)
MSX2 [12] = target: MSX2 (Homo sapiens, UniProt P35548 130-214, F161Y)
HOXC10 [13] = target: HOXC10 (Homo sapiens, UniProt Q9NYD6 254-340)
HOXC10 [14] = target: HOXC10 (Homo sapiens, UniProt Q9NYD6 254-340, K271E)
ALX1 [15] = target: ALX1 (Homo sapiens, UniProt Q15699 118-204, L144V)
ALX1 [16] = target: ALX1 (Homo sapiens, UniProt Q15699 118-204, L144R)
ALX1 [17] = target: ALX1 (Homo sapiens, UniProt Q15699 118-204)
PAX4 [18] = target: T1, PAX4 (Homo sapiens, UniProt O43316 9-242, R200K)
T1 sequence: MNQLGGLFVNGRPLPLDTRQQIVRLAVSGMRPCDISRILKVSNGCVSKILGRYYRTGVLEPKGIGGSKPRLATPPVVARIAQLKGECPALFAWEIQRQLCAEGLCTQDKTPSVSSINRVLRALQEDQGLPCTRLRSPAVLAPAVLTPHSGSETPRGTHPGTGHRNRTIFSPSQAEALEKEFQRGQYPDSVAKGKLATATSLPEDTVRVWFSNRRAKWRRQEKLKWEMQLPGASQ

PRRX1 [19] = target: PRRX1 (Homo sapiens, UniProt P54821 80-166, F113S)
PAX4 [20] = target: T2, PAX4 (Homo sapiens, UniProt O43316 9-242)
T2 sequence: T1 sequence with K192R

ALX3 [21] = target: ALX3 (Homo sapiens, UniProt O95076 139-225, N203Q)
PAX4 [22] = target: T3, PAX4 (Homo sapiens, UniProt O43316 9-242, R200Q)
T3 sequence: T1 sequence with K192Q

PAX4 [23] = target: T4, PAX4 (Homo sapiens, UniProt O43316 9-242, F177V)
T4 sequence: T1 sequence with F169V, K192R

ALX3 [24] = target: ALX3 (Homo sapiens, UniProt O95076 139-225)
PAX4 [25] = target: T5, PAX4 (Homo sapiens, UniProt O43316 9-242, F177Y)
T5 sequence: T1 sequence with F169Y, K192R

PROP1 [26] = target: PROP1 (Homo sapiens, UniProt O75360 56-141)
PROP1 [27] = target: PROP1 (Homo sapiens, UniProt O75360 56-141, R99H)
ALX3 [28] = target: ALX3 (Homo sapiens, UniProt O95076 139-225, L168Q)
ALX3 [29] = target: ALX3 (Homo sapiens, UniProt O95076 139-225, L168V)
PROP1 [30] = target: PROP1 (Homo sapiens, UniProt O75360 56-141, F88S)
PAX4 [31] = target: T6, PAX4 (Homo sapiens, UniProt O43316 9-242, R227W)
T6 sequence: T1 sequence with K192R, R219W

ALX3 [32] = target: ALX3 (Homo sapiens, UniProt O95076 139-225, N203S)
PRRX1 [33] = target: PRRX1 (Homo sapiens, UniProt P54821 80-166)
Sequence of PRRX1 (Homo sapiens, UniProt P54821 80-166) (P54821 80-166): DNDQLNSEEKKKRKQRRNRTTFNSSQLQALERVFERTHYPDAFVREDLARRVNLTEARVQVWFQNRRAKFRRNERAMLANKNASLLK

Sequence of HOXC9 (Homo sapiens, UniProt P31274 178-260, R193K) (P31274 178-260 R193K): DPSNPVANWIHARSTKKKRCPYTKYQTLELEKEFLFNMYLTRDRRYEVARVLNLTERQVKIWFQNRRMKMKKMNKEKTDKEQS
Sequence of ALX4 (Homo sapiens, UniProt Q9H161 200-286, Q225E) (Q9H161 200-286 Q225E): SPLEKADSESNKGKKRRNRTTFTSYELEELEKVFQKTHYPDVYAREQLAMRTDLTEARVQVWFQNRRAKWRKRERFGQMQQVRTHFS
Sequence of HOXC9 (Homo sapiens, UniProt P31274 178-260, K195R) (P31274 178-260 K195R): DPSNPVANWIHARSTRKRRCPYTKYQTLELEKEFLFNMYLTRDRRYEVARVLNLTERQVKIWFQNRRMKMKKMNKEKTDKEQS
Sequence of ALX4 (Homo sapiens, UniProt Q9H161 200-286) (Q9H161 200-286): as the sequence (Q9H161 200-286 Q225E) above, with E26Q counted along it
Sequence of HOXC9 (Homo sapiens, UniProt P31274 178-260) (P31274 178-260): as the sequence (P31274 178-260 R193K) above, with K16R counted along it
Sequence of ALX1 (Homo sapiens, UniProt Q15699 118-204, L144R) (Q15699 118-204 L144R): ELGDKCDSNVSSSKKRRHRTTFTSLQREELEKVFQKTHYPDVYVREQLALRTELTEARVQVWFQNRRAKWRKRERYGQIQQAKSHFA
Sequence of ALX1 (Homo sapiens, UniProt Q15699 118-204, L144V) (Q15699 118-204 L144V): as the sequence (Q15699 118-204 L144R) above, with R27V counted along it
Sequence of HOXC9 (Homo sapiens, UniProt P31274 178-260, R222W) (P31274 178-260 R222W): as the sequence (P31274 178-260 R193K) above, with K16R, R45W counted along it
Sequence of HOXC10 (Homo sapiens, UniProt Q9NYD6 254-340) (Q9NYD6 254-340): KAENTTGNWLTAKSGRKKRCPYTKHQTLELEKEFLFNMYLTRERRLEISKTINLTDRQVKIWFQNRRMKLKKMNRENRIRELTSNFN
Sequence of HOXA4 (Homo sapiens, UniProt Q00056 201-287, W262F) (Q00056 201-287 W262F): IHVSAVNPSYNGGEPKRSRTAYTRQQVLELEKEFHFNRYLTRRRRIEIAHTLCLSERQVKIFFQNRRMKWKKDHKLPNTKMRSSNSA
Sequence of HOXA4 (Homo sapiens, UniProt Q00056 201-287, W262R) (Q00056 201-287 W262R): as the sequence (Q00056 201-287 W262F) above, with F62R counted along it
Sequence of HOXA4 (Homo sapiens, UniProt Q00056 201-287) (Q00056 201-287): as the sequence (Q00056 201-287 W262F) above, with F62W counted along it
Sequence of ALX1 (Homo sapiens, UniProt Q15699 118-204) (Q15699 118-204): as the sequence (Q15699 118-204 L144R) above, with R27L counted along it
Sequence of PRRX1 (Homo sapiens, UniProt P54821 80-166, F113S) (P54821 80-166 F113S): as the sequence (P54821 80-166) above, with F34S counted along it
Sequence of HOXC10 (Homo sapiens, UniProt Q9NYD6 254-340, K271E) (Q9NYD6 254-340 K271E): as the sequence (Q9NYD6 254-340) above, with K18E counted along it
Sequence of ALX3 (Homo sapiens, UniProt O95076 139-225, L168V) (O95076 139-225 L168V): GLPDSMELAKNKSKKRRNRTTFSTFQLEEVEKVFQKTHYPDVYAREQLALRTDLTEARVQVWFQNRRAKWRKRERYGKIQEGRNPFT
Sequence of PROP1 (Homo sapiens, UniProt O75360 56-141) (O75360 56-141): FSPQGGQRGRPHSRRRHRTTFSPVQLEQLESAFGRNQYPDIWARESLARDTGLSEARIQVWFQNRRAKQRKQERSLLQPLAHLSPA
Sequence of ALX3 (Homo sapiens, UniProt O95076 139-225) (O95076 139-225): as the sequence (O95076 139-225 L168V) above, with V30L counted along it
Sequence of ALX3 (Homo sapiens, UniProt O95076 139-225, N203S) (O95076 139-225 N203S): as the sequence (O95076 139-225 L168V) above, with V30L, N65S counted along it
Sequence of PROP1 (Homo sapiens, UniProt O75360 56-141, R99H) (O75360 56-141 R99H): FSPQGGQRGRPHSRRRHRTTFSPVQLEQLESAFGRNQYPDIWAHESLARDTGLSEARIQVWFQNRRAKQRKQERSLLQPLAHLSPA
Sequence of ALX3 (Homo sapiens, UniProt O95076 139-225, N203Q) (O95076 139-225 N203Q): as the sequence (O95076 139-225 L168V) above, with V30L, N65Q counted along it
Sequence of PROP1 (Homo sapiens, UniProt O75360 56-141, F88S) (O75360 56-141 F88S): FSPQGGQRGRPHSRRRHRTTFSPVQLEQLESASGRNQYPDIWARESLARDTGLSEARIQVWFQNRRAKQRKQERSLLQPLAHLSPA
Sequence of ALX3 (Homo sapiens, UniProt O95076 139-225, L168Q) (O95076 139-225 L168Q): as the sequence (O95076 139-225 L168V) above, with V30Q counted along it
Sequence of MSX2 (Homo sapiens, UniProt P35548 130-214, R199I) (P35548 130-214 R199I): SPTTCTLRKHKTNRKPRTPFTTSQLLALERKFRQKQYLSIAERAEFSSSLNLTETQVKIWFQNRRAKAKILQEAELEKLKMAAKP
Sequence of MSX2 (Homo sapiens, UniProt P35548 130-214, F161Y) (P35548 130-214 F161Y): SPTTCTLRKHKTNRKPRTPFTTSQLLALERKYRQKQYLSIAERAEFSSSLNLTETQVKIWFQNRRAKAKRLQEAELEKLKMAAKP
Sequence of MSX2 (Homo sapiens, UniProt P35548 130-214) (P35548 130-214): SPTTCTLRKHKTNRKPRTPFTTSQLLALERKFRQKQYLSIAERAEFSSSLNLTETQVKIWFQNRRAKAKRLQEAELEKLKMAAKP

Sequence: AATAGGTG
- binding signal (HOXA4 [1]): 10.3 upbm affinity estimate (log intensity, higher = more binding, comparable within an allelic series)
- binding signal (HOXA4 [2]): 11.3 upbm affinity estimate (log intensity, higher = more binding, comparable within an allelic series)
- binding signal (HOXA4 [3]): 10.3 upbm affinity estimate (log intensity, higher = more binding, comparable within an allelic series)

Sequence: AAGATTAC
- binding signal (HOXA4 [1]): 10.2 upbm affinity estimate (log intensity, higher = more binding, comparable within an allelic series)
- binding signal (HOXA4 [2]): 11.1 upbm affinity estimate (log intensity, higher = more binding, comparable within an allelic series)
- binding signal (HOXA4 [3]): 10.4 upbm affinity estimate (log intensity, higher = more binding, comparable within an allelic series)

Sequence: CGCGGTGC
- binding signal (HOXC9 [4]): 9.77 upbm affinity estimate (log intensity, higher = more binding, comparable within an allelic series)
- binding signal (ALX4 [5]): 8.05 upbm affinity estimate (log intensity, higher = more binding, comparable within an allelic series)
- binding signal (ALX4 [6]): 8.13 upbm affinity estimate (log intensity, higher = more binding, comparable within an allelic series)
- binding signal (HOXC9 [7]): 9.77 upbm affinity estimate (log intensity, higher = more binding, comparable within an allelic series)
- binding signal (MSX2 [8]): 9.6 upbm affinity estimate (log intensity, higher = more binding, comparable within an allelic series)
- binding signal (HOXC9 [9]): 9.76 upbm affinity estimate (log intensity, higher = more binding, comparable within an allelic series)
- binding signal (MSX2 [10]): 9.52 upbm affinity estimate (log intensity, higher = more binding, comparable within an allelic series)
- binding signal (HOXC9 [11]): 9.74 upbm affinity estimate (log intensity, higher = more binding, comparable within an allelic series)
- binding signal (MSX2 [12]): 9.68 upbm affinity estimate (log intensity, higher = more binding, comparable within an allelic series)

Sequence: GGTAATAA
- binding signal (HOXC9 [4]): 12.4 upbm affinity estimate (log intensity, higher = more binding, comparable within an allelic series)
- binding signal (HOXC10 [13]): 12.2 upbm affinity estimate (log intensity, higher = more binding, comparable within an allelic series)
- binding signal (HOXC9 [7]): 12.6 upbm affinity estimate (log intensity, higher = more binding, comparable within an allelic series)
- binding signal (HOXC9 [9]): 12.5 upbm affinity estimate (log intensity, higher = more binding, comparable within an allelic series)
- binding signal (HOXC10 [14]): 11.9 upbm affinity estimate (log intensity, higher = more binding, comparable within an allelic series)
- binding signal (HOXC9 [11]): 10.9 upbm affinity estimate (log intensity, higher = more binding, comparable within an allelic series)

Sequence: GACCTCGC
- binding signal (HOXC9 [4]): 9.59 upbm affinity estimate (log intensity, higher = more binding, comparable within an allelic series)
- binding signal (HOXC10 [13]): 10 upbm affinity estimate (log intensity, higher = more binding, comparable within an allelic series)
- binding signal (HOXC9 [7]): 9.54 upbm affinity estimate (log intensity, higher = more binding, comparable within an allelic series)
- binding signal (HOXC9 [9]): 9.57 upbm affinity estimate (log intensity, higher = more binding, comparable within an allelic series)
- binding signal (HOXC10 [14]): 9.99 upbm affinity estimate (log intensity, higher = more binding, comparable within an allelic series)
- binding signal (HOXC9 [11]): 9.76 upbm affinity estimate (log intensity, higher = more binding, comparable within an allelic series)

Sequence: GCCCGAGC
- binding signal (HOXC9 [4]): 9.54 upbm affinity estimate (log intensity, higher = more binding, comparable within an allelic series)
- binding signal (ALX4 [5]): 8.18 upbm affinity estimate (log intensity, higher = more binding, comparable within an allelic series)
- binding signal (ALX4 [6]): 8.13 upbm affinity estimate (log intensity, higher = more binding, comparable within an allelic series)
- binding signal (HOXC9 [7]): 9.62 upbm affinity estimate (log intensity, higher = more binding, comparable within an allelic series)
- binding signal (HOXC9 [9]): 9.44 upbm affinity estimate (log intensity, higher = more binding, comparable within an allelic series)
- binding signal (HOXC9 [11]): 9.78 upbm affinity estimate (log intensity, higher = more binding, comparable within an allelic series)

Sequence: CCAGTGGG
- binding signal (HOXC9 [4]): 9.58 upbm affinity estimate (log intensity, higher = more binding, comparable within an allelic series)
- binding signal (ALX4 [5]): 8.11 upbm affinity estimate (log intensity, higher = more binding, comparable within an allelic series)
- binding signal (ALX4 [6]): 8.16 upbm affinity estimate (log intensity, higher = more binding, comparable within an allelic series)
- binding signal (HOXC9 [7]): 9.54 upbm affinity estimate (log intensity, higher = more binding, comparable within an allelic series)
- binding signal (ALX1 [15]): 6.51 upbm affinity estimate (log intensity, higher = more binding, comparable within an allelic series)
- binding signal (HOXC9 [9]): 9.48 upbm affinity estimate (log intensity, higher = more binding, comparable within an allelic series)
- binding signal (ALX1 [16]): 6.46 upbm affinity estimate (log intensity, higher = more binding, comparable within an allelic series)
- binding signal (HOXC9 [11]): 9.57 upbm affinity estimate (log intensity, higher = more binding, comparable within an allelic series)
- binding signal (ALX1 [17]): 6.33 upbm affinity estimate (log intensity, higher = more binding, comparable within an allelic series)

Sequence: TAATTTAA
- binding signal (HOXC9 [4]): 12.2 upbm affinity estimate (log intensity, higher = more binding, comparable within an allelic series)
- binding signal (ALX4 [5]): 13.7 upbm affinity estimate (log intensity, higher = more binding, comparable within an allelic series)
- binding signal (PAX4 [18]): 11.7 upbm affinity estimate (log intensity, higher = more binding, comparable within an allelic series)
- binding signal (PRRX1 [19]): 11.2 upbm affinity estimate (log intensity, higher = more binding, comparable within an allelic series)
- binding signal (PAX4 [20]): 12.2 upbm affinity estimate (log intensity, higher = more binding, comparable within an allelic series)
- binding signal (ALX4 [6]): 12.7 upbm affinity estimate (log intensity, higher = more binding, comparable within an allelic series)
- binding signal (HOXC9 [7]): 12.2 upbm affinity estimate (log intensity, higher = more binding, comparable within an allelic series)
- binding signal (ALX1 [15]): 11.4 upbm affinity estimate (log intensity, higher = more binding, comparable within an allelic series)
- binding signal (ALX3 [21]): 8.49 upbm affinity estimate (log intensity, higher = more binding, comparable within an allelic series)
- binding signal (PAX4 [22]): 11.9 upbm affinity estimate (log intensity, higher = more binding, comparable within an allelic series)
- binding signal (HOXC9 [9]): 12.2 upbm affinity estimate (log intensity, higher = more binding, comparable within an allelic series)
- binding signal (ALX1 [16]): 11.1 upbm affinity estimate (log intensity, higher = more binding, comparable within an allelic series)
- binding signal (PAX4 [23]): 10.6 upbm affinity estimate (log intensity, higher = more binding, comparable within an allelic series)
- binding signal (ALX3 [24]): 12.4 upbm affinity estimate (log intensity, higher = more binding, comparable within an allelic series)
- binding signal (PAX4 [25]): 11 upbm affinity estimate (log intensity, higher = more binding, comparable within an allelic series)
- binding signal (PROP1 [26]): 11 upbm affinity estimate (log intensity, higher = more binding, comparable within an allelic series)
- binding signal (PROP1 [27]): 10.6 upbm affinity estimate (log intensity, higher = more binding, comparable within an allelic series)
- binding signal (ALX3 [28]): 10.2 upbm affinity estimate (log intensity, higher = more binding, comparable within an allelic series)
- binding signal (HOXC9 [11]): 10.9 upbm affinity estimate (log intensity, higher = more binding, comparable within an allelic series)
- binding signal (ALX3 [29]): 9.7 upbm affinity estimate (log intensity, higher = more binding, comparable within an allelic series)
- binding signal (PROP1 [30]): 7.76 upbm affinity estimate (log intensity, higher = more binding, comparable within an allelic series)
- binding signal (PAX4 [31]): 10.9 upbm affinity estimate (log intensity, higher = more binding, comparable within an allelic series)
- binding signal (ALX3 [32]): 8.64 upbm affinity estimate (log intensity, higher = more binding, comparable within an allelic series)
- binding signal (PRRX1 [33]): 13.3 upbm affinity estimate (log intensity, higher = more binding, comparable within an allelic series)

Sequence: CAGACGGC
- binding signal (HOXC9 [4]): 9.46 upbm affinity estimate (log intensity, higher = more binding, comparable within an allelic series)
- binding signal (PRRX1 [19]): 9.13 upbm affinity estimate (log intensity, higher = more binding, comparable within an allelic series)
- binding signal (HOXC9 [7]): 9.65 upbm affinity estimate (log intensity, higher = more binding, comparable within an allelic series)
- binding signal (ALX1 [15]): 6.56 upbm affinity estimate (log intensity, higher = more binding, comparable within an allelic series)
- binding signal (HOXC9 [9]): 9.48 upbm affinity estimate (log intensity, higher = more binding, comparable within an allelic series)
- binding signal (ALX1 [16]): 6.52 upbm affinity estimate (log intensity, higher = more binding, comparable within an allelic series)
- binding signal (HOXC9 [11]): 9.64 upbm affinity estimate (log intensity, higher = more binding, comparable within an allelic series)
- binding signal (ALX1 [17]): 6.59 upbm affinity estimate (log intensity, higher = more binding, comparable within an allelic series)
- binding signal (PRRX1 [33]): 9.37 upbm affinity estimate (log intensity, higher = more binding, comparable within an allelic series)
